Where “and” joins values, the source holds several entries; their conditions need not be identical. Identical values can stand only once.
What follows are molecules tested on HL-1 (assay: protection of cardiomyocytes from stress damage, SAR follow-up, cell-based, panel, H9c2 and HL-1, ATP luminescence, set 2 (AID 651871;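 further: cells exposed to stressor for 2 h before ATP readout; reference of the scale not given here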)). Details: H9c2/HL-1 cardiomyocytes, 2-deoxyglucose stress, with 2-deoxyglucose; run 1, at 79 µM (top of the series).
In the case of `COc1ccc2c(c1OC)C(=O)N1c3ccccc3C(=O)N(Cc3cccc(Cl)c3Cl)C21` (stereo not drawn), the activity (protection/inhibition) is reported as 41.2% and 40.9% and -9.68%.
Molecule `CCOC(=O)c1cccc(NC(=O)CNC(=O)c2cc(-c3cc(OC)c(OC)c(OC)c3)nc3ccccc23)c1` has an activity (protection/inhibition) of 101%.
`COc1ccc2nc(-c3cc(OC)c(OC)c(OC)c3)cc(C(=O)NCC(=O)Nc3ccc(C(C)=O)cc3)c2c1` was tested, and the activity (protection/inhibition) was 115%.
